# TDP1 cell CPT = DT40-hTDP1 cell growth loss with CPT; 420,000 tested, 12% active; chicken DT40 Tdp1-/-;hTDP1 cells + 20 nM CPT, ATP luminescence, 48 h; Potency, µM (series often up to 46.2 µM), hits mostly inhibitors; also: nearly all actives have a fitted effect of over 55% in size
#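 Chicken DT40 Tdp1-/- cells stably complemented with human TDP1 were seeded at 400 cells/well in medium containing 20 nM camptothecin, exposed to pin-transferred compounds, and grown at 37 °C for at least 48 hr. Viability was read as ATP luminescence.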
# DT40 TDP1 no CPT = qHTS for Inhibitors of human tyrosyl-DNA phosphodiesterase 1 (TDP1): qHTS in cells in absence of CPT | DT40 Tdp1-/- hTDP1 cells, no CPT, ATP luminescence, 48 h | Potency, µM (doses to about 46.2 µM), hits mostly inhibitors | 420,000 tested, 15% active | AID 686978, 2013; also: nearly all actives have a fitted effect of over 55% in size
#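 Readout: luminescence from CellTiter-Glo after 30 min in the dark at RT. Cells: DT40 Tdp1-/- with stable hTDP1, 400/well. Exposure: compounds alone, ≥48 hr, 37 °C.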
# TGFb SMAD3 inh = TGF-b pathway inhibition | HepG2 CAGA-GFP TGF-b/SMAD3 reporter, GFP fluorescence, 18 h; TGF-beta stimulated, 500 pg/mL final | Potency, µM (top dose mostly 46.1 µM), actives largely listed as inhibitors | 410,000 tested, 1.2% active | AID 588855; also: nearly all actives have a fitted effect of over 65% in size
#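 Inhibition of TGF-beta-driven CAGA-GFP reporter expression in HEPG2 cells is measured by cellular GFP fluorescence after 18 h stimulation with 500 pg/mL recombinant TGF-beta in 1% FBS medium at 37 degrees C.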
# ATXN2 expr inh = ATXN2 expression inhibition; Potency, µM (highest dose often 57 µM), most hits filed as inhibitors; HEK-293 ATXN2-luciferase reporter, luminescence, 24 h; 360,000 tested, 0.72% active; also: nearly all actives have a fitted effect of over 55% in size
#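 qHTS (up to 57 uM final) was run with 24 h compound exposure of reporter cells at 37 °C. Each well was multiplexed: SteadyGlo luminescence measured ATXN2-luciferase expression after a fluorogenic Gly-Phe-AFC viability readout (25 uM final).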
# HepG2 viability = HepG2 cytotoxicity, counter-screen for TGF-b inhibitors; 410,000 tested, 0.76% active; HepG2 CAGA-GFP viability, ATP luminescence, 18 h; Potency, µM (series often up to 46.1 µM), most hits filed as cytotoxic
#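 CellTiter-Glo luminescence gave cytotoxicity after 18 hours at 37 degrees C. The cells were HepG2 CAGA-GFP in 1% FBS DMEM, stimulated with 500 pg/mL TGF-beta after compound addition. %Activity was normalised to no-cell wells (complete cell-killing) and DMSO (no toxicity), and curves were fitted and classified.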
# ATXN viability = reduces viability in counter-screen for ATXN expression inhibitors | 400,000 tested, 0.49% active | Potency, µM (highest dose often 56.7 µM), most hits filed as cytotoxic | S2 cells (HEK-293 line with an ATXN2-luciferase reporter) viability, CellTiter-Fluor protease fluorescence, 24 h | AID 651635; also: nearly all actives have a fitted effect of over 40% in size
# Numbers stand for hits; - = inactive; ? = inconclusive; . = not tested or not shown; [ ] = dose if it differs, or a comment. This is a sample that favours compounds with a hit; in the whole collection about 17% have one here. Calls follow the shape of the dose curve; as a rule, active = well fitted curve in the direction sought with a large enough effect; inconclusive = small, poorly fitted or top-dose-only effect, or another doubt; inactive = no such curve, though single readings can be large; an effect the other way counts as inactive or inconclusive.
SMILES,TDP1 cell CPT,DT40 TDP1 no CPT,TGFb SMAD3 inh,ATXN2 expr inh,HepG2 viability,ATXN viability
CCOC(=O)c1cc(NC(=O)Cc2ccc(S(=O)(=O)N3CCOCC3)s2)cc(C(=O)OCC)c1,23.1µM,?,-,-,-,-
CC(C)c1ccc(OCC(=O)N(Cc2cccs2)C2CCS(=O)(=O)C2)cc1 (stereo not given),?,?,-,-,-,-
NC(=O)N1c2ccccc2C=Cc2ccccc21,?,?,-,-,-,-
CC(=O)N1CCc2cc(CNS(=O)(=O)c3ccc(Cl)s3)ccc21,?,14.6µM,-,.,-,.
CCNC(=O)C12CCC(C)(C(=O)O1)C2(C)C (stereo not given),-,-,-,-,-,-
CC(CC(c1ccccc1)c1ccccc1)NC(C)(C)C (stereo not given),?,?,.,.,.,-
N=c1c(C(=O)NCC2CCCO2)cc2c(=O)n3ccccc3nc2n1Cc1ccccc1Cl (stereo not given),1.5µM,1.3µM,-,?,-,.
CC(Sc1ccc(S(=O)(=O)N2CCOCC2)cn1)c1ccccc1Cl (stereo not given),?,29.1µM,-,-,-,-
C=CCN1C(=O)CSC1=Nc1ccc(O)cc1,?,16µM,-,-,-,-
O=C(O)[C@@H]1CSCN1,-,-,.,-,.,-
NNc1ncnc2scc(-c3ccc(Cl)cc3)c12,?,?,-,15.8µM,-,-
CCn1c(=NC(=O)c2ccc(S(=O)(=O)N(C)C)cc2)sc2cccc(OC)c21,-,-,-,.,-,-
Cn1ccsc1=NC(=O)c1cccc(C#N)c1,-,-,-,-,-,-
CN(C)CC/C=C1\c2ccccc2Sc2cc(F)c(Cl)cc21,16µM,16µM,?,-,-,?
CC1=C(C(=O)Nc2nc3ccccc3s2)C(c2ccco2)C(C#N)=C(SCC(=O)NC2CCCCC2)N1 (stereo not given),13µM,21µM,-,-,-,.
CCOc1ccc(NC(=O)COc2ccc(S(=O)(=O)NC3CCCCC3)cc2)cc1,?,?,-,-,-,-
Cc1cc(C)n(CC(=O)N/N=C/c2ccccn2)n1,-,-,-,-,-,-
CCCc1c(-c2ccc(Cl)cc2)ncn1CCc1ccccc1OC,6.5µM,5.8µM,.,?,.,35µM
CC1(C(=O)Nc2ccc(Cl)c(C(F)(F)F)c2)Cc2c(-c3ccccc3)ccnc2O1 (stereo not given),?,?,?,-,-,-
Cc1nc2c(Br)cc(Br)cc2c(=O)n1-c1ccccc1NC1OCC(O)C(O)C1O (stereo not given),7.3µM,8.2µM,-,?,1.6µM,-
Cn1c(=O)n(Cc2ccccc2Cl)c2ccccc21,?,18µM,-,-,-,-
Cc1cc(C)cc(NC(=O)CSc2nnc(-c3ccccc3C)o2)c1,-,-,-,-,-,-
COc1cc(/C=C/C(=O)Nc2ccncc2)cc(OC)c1OC,21µM,?,-,-,-,-
Cc1cc(Br)ccc1SCC(=O)NCC(c1ccco1)N1CCCCC1 (stereo not given),18.4µM,?,?,-,-,-
CC(=O)NC(c1cccs1)c1cc(F)c2cccnc2c1O (stereo not given),.,.,?,?,-,3.98µM
O=C(O)c1cccc(Nc2ccc3nonc3c2[N+](=O)[O-])c1,-,-,-,-,-,?
COc1ccc(C(=O)Nc2cc(C)c(O)c(-c3nc4ccccc4s3)c2)cc1OC,.,.,-,-,-,-
COc1ccc(C)cc1NS(=O)(=O)c1ccc2c(c1)N(C)CCO2,?,15µM,-,-,-,-
Cc1ccccc1C1C(C#N)=C2N=C(N)c3c(sc4c3CCCCC4)N2C2=C1C(=O)CC(C)(C)C2 (stereo not given),18µM,?,-,-,-,-
O=c1oc2ccccc2c(O)c1/C=C1\C=Nc2ccccc21,8.2µM,7.3µM,-,-,-,-

# High-throughput results: PubChem, National Center for Advancing Translational Sciences (NCATS)
